# Screening results deposited in PubChem by Broad Institute.
# The sample as a whole holds a higher share of hits than the screen did.
# NOMO-1 viab: STK33 inhibitor candidate reducing NOMO-1 cell viability; NOMO-1 AML viability, CellTiter-Glo luminescence, 72 h; AID 2330; actives 7.5% (n = 37,000); inhibition, % (no concentration beside the values); in the data active = inhibition above about 80%
# STK33 inh: inhibitors of human STK33 kinase; Q9BYT3; ADP-Glo luminescence, MBP substrate; inhibition, % at 12.5 µM; actives 0.44% (n = 27,000); in the data active = inhibition above about 20%
# Target sequence (Q9BYT3 whole entry, looked up): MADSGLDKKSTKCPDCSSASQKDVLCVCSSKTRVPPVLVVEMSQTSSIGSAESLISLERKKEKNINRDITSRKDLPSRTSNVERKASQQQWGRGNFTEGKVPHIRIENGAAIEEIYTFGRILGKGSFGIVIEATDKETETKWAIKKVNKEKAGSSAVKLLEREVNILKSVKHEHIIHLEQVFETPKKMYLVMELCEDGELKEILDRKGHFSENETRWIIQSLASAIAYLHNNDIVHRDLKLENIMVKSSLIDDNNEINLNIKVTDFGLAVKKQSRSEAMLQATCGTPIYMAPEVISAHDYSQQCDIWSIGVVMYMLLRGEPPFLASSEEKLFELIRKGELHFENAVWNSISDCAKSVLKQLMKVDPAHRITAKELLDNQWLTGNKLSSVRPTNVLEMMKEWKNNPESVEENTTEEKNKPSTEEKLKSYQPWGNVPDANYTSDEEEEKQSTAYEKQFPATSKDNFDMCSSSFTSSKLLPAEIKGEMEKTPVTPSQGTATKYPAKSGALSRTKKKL
# ID4 SMM: binders of human ID4 protein. actives 1.2% (n = 31,000). small molecule microarray, Flag-ID4 binding, fluorescence F/B. P47928. calls only. AID 624137; call rule not given here;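 also: a binder raises fluorescence above local background on the spot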
# p53 PUMA act: restores mutant p53 pathway signaling in SW480 cells; SW480 PUMA-promoter luciferase, p53 mutant reactivation; activation, % at 9.98 µM; actives 1.5% (n = 28,000); in the data active = activation above about 52%
# Hits are given with their value; n = inactive; x = not tested or not shown; + = active, no number; ! = a repeat was not active.
SMILES,NOMO-1 viab,STK33 inh,ID4 SMM,p53 PUMA act
CCOc1ccc(C2(C)CC(C)(C)Nc3ccccc32)cc1 (stereo unspecified),114,x,x,x
O=C(CSc1nnc(-c2ccc(Cl)cc2)o1)Nc1ccc(I)cc1,n,n,n,n
O=C(CCCCCN1C(=O)c2cccc3cccc(c23)C1=O)NO,97,n,x,x
C[C@@H]1CN([C@H](C)CO)C(=O)Cc2cc(NC(=O)Nc3ccc(C(F)(F)F)cc3)ccc2O[C@H]1CN(C)Cc1ccncc1,n,n,n,n
COc1cc(OC)nc(NC(=O)CSc2nc3ccccc3o2)n1,n,n,n,n
O=C(CCCN1C(=O)c2ccccc2C1=O)Nc1ccc(Nc2ccccc2)cc1,102,n,n,55
CC(=O)Nc1ccc(C(=O)CSc2nc3ccccc3o2)cc1,n,n,n,56
COc1ccc(CN(C)C[C@@H]2Oc3c(NS(=O)(=O)c4ccc(OC)cc4)cccc3C(=O)N([C@@H](C)CO)C[C@@H]2C)cc1,n,x,n,n
COC(=O)COc1cccc(NC(=O)c2ccccc2I)c1,110,n,n,n
C[C@H](CO)N1C[C@H](C)[C@@H](CN(C)CC2CCCCC2)Oc2c(NC(=O)c3ccc(-c4nccs4)cc3)cccc2C1=O,104,x,x,x
C[C@@H]1CCCCO[C@H](CN(C)S(=O)(=O)c2ccc(F)cc2)[C@@H](C)CN([C@H](C)CO)C(=O)c2cc(NC(=O)NC3CCCCC3)ccc2O1,n,n,x,x
COC(=O)c1cc(OC)c(OC)cc1NC(=O)CSc1nc2ccccc2o1,n,n,n,105
C[C@@H]1CN([C@H](C)CO)C(=O)c2cc(NS(=O)(=O)c3ccc(F)cc3)ccc2O[C@@H]1CN(C)Cc1ccc(C(=O)Nc2ccccc2N)cc1,107.6,x,x,x
O=C(COc1ccc(I)cc1)Nc1cc(C(=O)O)cc(C(=O)O)c1,n,n,+,n
S=C(NCCc1cnc[nH]1)Nc1ccc(Oc2ccccc2)cc1,n,n,n,n
COC(=O)COc1cccc(NC(=O)c2ccccc2Cl)c1,119,n,n,n
COC(=O)c1c(NC(=O)CSc2nnc3ccccn23)sc(C)c1C,n,n,+,n
CNC(=O)Nc1ccc(C(C)(C)C)cc1Br,n,x,x,x
CN1CCN(CCCN2c3ccccc3Sc3ccc(Cl)cc32)CC1,105.7!,n,n,x
COc1cccc2c1C(=O)c1c(O)c3c(c(O)c1C2=O)C[C@@](O)(C(=O)CO)C[C@@H]3OC1CC(N)C(O)C(C)O1 (stereo partly specified),97.9,n,x,n
O=C(CCSc1nc(-c2ccccc2)cs1)Nc1ccccc1,n,n,n,n
O=C(C[C@H]1C[C@@H]2c3cc(NC(=O)C4CCOCC4)ccc3O[C@@H]2[C@@H](CO)O1)NCc1ccccn1,x,x,x,n
O=C(Nc1ccccc1C(=O)O)c1ccc(Br)c(S(=O)(=O)N2CCOCC2)c1,n,n,+,n
C[C@H]1CN([C@@H](C)CO)C(=O)c2cccc(NS(C)(=O)=O)c2O[C@H]1CN(C)S(=O)(=O)c1ccccc1,n,n,x,x
C[C@H](CO)N1C[C@H](C)[C@H](CN(C)C(=O)Nc2ccc3c(c2)OCO3)Oc2ncc(-c3cccc(C(F)(F)F)c3)cc2C1=O,x,n,x,x
SMILES,NOMO-1 viab,STK33 inh,ID4 SMM,p53 PUMA act
O=C(CCN1C(=O)C2C3C=CC(C4CC34)C2C1=O)Oc1cccc2cccnc12 (stereo unspecified),121,n,n,n
C[C@H](CO)N1C[C@H](C)[C@@H](CN(C)Cc2ccc(Cl)c(Cl)c2)Oc2c(NC(=O)c3ccc(-c4nccs4)cc3)cccc2C1=O,116,x,x,x
CC(Oc1ccccc1F)C(=O)Nc1ccccc1[N+](=O)[O-] (stereo unspecified),n,n,n,57
C[C@@H]1CN([C@H](C)CO)C(=O)c2cc(NC(=O)Cc3cn(C)c4ccccc34)ccc2O[C@@H]1CN(C)Cc1ccc(-c2ccccc2)cc1,112,x,x,x
Cc1nnc(SCc2cc(=O)[nH]c(Nc3nc(C)c4ccccc4n3)n2)s1,n,n,n,n
C[C@@H]1CN([C@@H](C)CO)C(=O)c2cc(NS(=O)(=O)c3ccc(Cl)cc3)ccc2O[C@@H]1CN(C)Cc1ccc(C(=O)Nc2ccccc2N)cc1,110.4,x,x,x
C[C@@H]1CN([C@@H](C)CO)C(=O)c2cc(NC(=O)Nc3ccc(F)cc3)ccc2O[C@@H]1CN(C)Cc1ccc(-c2ccccc2)cc1,115,x,x,x
CC(C)Oc1ccc2c(=O)c3cc(C(=O)O)ccc3oc2c1,x,x,n,71
COc1ccc(C(NC(=O)c2cccnc2)c2cc(Cl)c3cccnc3c2O)cc1OC (stereo unspecified),109,n,n,n
C[C@H](CO)N1C[C@H](C)[C@H](CN(C)S(=O)(=O)c2ccc(Cl)cc2)Oc2c(NC(=O)c3ccc(-c4nccs4)cc3)cccc2C1=O,84,x,x,x
Cn1c2ccccc2c2c3c(c4c5ccccc5n(CCC#N)c4c21)CNC3=O,140,109,x,n
O=C(COc1cccc(NC(=O)c2ccccc2Cl)c1)c1ccc(F)cc1,n,n,n,n
O=C(N[C@@H]1CC[C@@H](CC(=O)N2CCOCC2)O[C@H]1CO)c1cccc(F)c1,x,x,n,x
C[C@@H]1CCCCO[C@@H](CN(C)Cc2ccc3c(c2)OCO3)[C@@H](C)CN([C@H](C)CO)C(=O)c2cc(NC(=O)Nc3ccccc3)ccc2O1,n,n,x,x
NCCCCNS(=O)(=O)c1ccc2ccccc2c1,n,n,n,n
COc1ccc(-n2nnnc2SCC(=O)Nc2ccc(F)cc2)cc1,n,n,n,n
O=C1C=CC(=O)N1c1ccccc1,114,x,x,x
COc1ccc(NC(=O)CSC2=C(C#N)C(c3ccc(Cl)cc3)CC(=O)N2)cc1 (stereo unspecified),n,n,n,n
C=C1C(=O)O[C@@H]2/C=C(\C)[C@@H](OC(=O)C(O)C(C)C)C/C=C(/C)C[C@@H](OC(=O)/C(=C/CO)CO)[C@@H]12 (stereo partly specified),121,n,x,x
O=C(NCc1nc2ccccc2[nH]1)C1=C[C@H](C2CC2)C[C@H](OCc2ccc(CO)cc2)O1,x,x,+,x
C[C@H](CO)N1C[C@H](C)[C@H](CN(C)Cc2ccc(C(=O)O)cc2)Oc2ccc(NC(=O)Nc3cccc4ccccc34)cc2CC1=O,n,n,n,n
OCC1=CC[C@@H]2C=CO[C@@H](O[C@@H]3O[C@H](CO)[C@@H](O)[C@H](O)[C@H]3O)[C@H]12,x,n,x,n
COc1cc(/C=C/C(=O)NCC(O)c2ccc(O)cc2)ccc1O (stereo unspecified),x,n,x,n
C[C@H](CO)N1C[C@H](C)[C@H](CN(C)S(=O)(=O)c2cn(C)cn2)Oc2ccc(NC(=O)NC3CCCCC3)cc2C1=O,n,n,n,n
Cc1[nH]c2ccccc2c1C(=O)CSc1nnc2ccccn12,n,n,n,95
C[C@@H]1CN([C@@H](C)CO)C(=O)Cc2cc(NC(=O)NC3CCCCC3)ccc2O[C@@H]1CN(C)C(=O)Nc1ccc(C(F)(F)F)cc1,n,n,n,n
COc1ccc(-c2coc3cc(O)cc(O)c3c2=O)cc1,n,n,x,x
N#CC1=C(N)Oc2c(sc3ccccc23)C1c1ccccc1OC(=O)c1ccccc1Cl (stereo unspecified),115,x,x,x
C[C@H]1CN([C@@H](C)CO)C(=O)Cc2cc(NS(=O)(=O)c3ccc(Cl)cc3)ccc2O[C@H]1CN(C)Cc1ccc(C(=O)Nc2ccccc2N)cc1,139,x,x,x
CN(C)c1ccc2c(c1)[C@H]1C[C@@H](CC(=O)NCc3ccccc3)O[C@@H](CO)[C@H]1O2,x,x,n,x
